# Assay results reported in the supplement of paper PMC9950053.
# Counter-ions that a name gives are not always drawn.
# Test system: Danio rerio larvae (5 dpf)
# Test: habituation (activity change first vs second 5 min of 1-s interval sound, period 17) minus DMSO control (percentage points); higher = larger habituation measure than DMSO larvae
# Conditions: 10 µM; exposure time: 3 h pre-incubation + 3 h imaging
# Experimental: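 Wild-type 5 dpf zebrafish larvae (n=48 per drug, 96-well plates, 28.5 °C) were exposed to Tocris FDA-approved library compounds at 10 µM (0.1% DMSO) for 3 h before and 3 h during imaging. Images were taken every 6 s during visual and acoustic stimuli, and larvae were tracked with Z-LaP Tracker. Each measure is the treated-group mean minus the DMSO control mean (n=844), in percentage points. This mapping covers compounds with 5-character plate codes.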
row,SMILES,habituation
1,COc1ccc(C(CN(C)C)C2(O)CCCCC2)cc1 (stereo unspecified) [Venlafaxine hydrochloride],-5.52
